Here are results for 40 compounds from PubChem BioAssay AID560 (The Scripps Research Institute Molecular Screening Center, 2006).

Hit rate of the full screen: of about 65,000 compounds, about 980 (1.5%) were called active. For the sample, actives were picked, then their nearest neighbours and some compounds at random. Values without a mark were called inactive.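 How the source made its calls: active means activation above the mean of all tested compounds plus 3 SD (cut at about 49% in these data); inactive means the rest.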

Sequence of Nuclear receptor ROR-alpha (Homo sapiens) (P35398 whole entry, looked up, the tested form may be a part): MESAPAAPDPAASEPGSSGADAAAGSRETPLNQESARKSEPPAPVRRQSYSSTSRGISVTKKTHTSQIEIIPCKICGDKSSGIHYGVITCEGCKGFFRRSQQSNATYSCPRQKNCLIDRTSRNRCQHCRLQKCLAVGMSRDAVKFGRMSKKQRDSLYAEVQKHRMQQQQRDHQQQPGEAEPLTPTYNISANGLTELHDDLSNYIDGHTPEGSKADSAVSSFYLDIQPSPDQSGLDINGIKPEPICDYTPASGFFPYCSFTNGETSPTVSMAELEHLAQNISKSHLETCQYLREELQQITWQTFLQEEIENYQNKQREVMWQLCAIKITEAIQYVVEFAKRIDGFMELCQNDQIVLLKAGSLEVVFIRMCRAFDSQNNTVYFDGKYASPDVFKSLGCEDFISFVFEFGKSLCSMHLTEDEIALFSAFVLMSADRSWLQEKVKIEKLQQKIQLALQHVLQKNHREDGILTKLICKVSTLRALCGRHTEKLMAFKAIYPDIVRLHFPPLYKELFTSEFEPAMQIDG

The assay addresses Nuclear receptor ROR-alpha (Homo sapiens) (UniProt P35398). In words: RORA ligand-binding domain transcriptional activation – cell-based, luminescence, primary screen (AID 560).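 Further: 0% = DMSO-treated RORA cells and 100% = added signal equal to DMSO minus mock-transfected cells.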 The conditions noted are these: CHO-K1 Gal4-RORA LBD luciferase reporter, at 10 µM, active compounds read high, percent increase over mock-subtracted basal signal.
For `CCOC(=O)c1cc(NC(=O)c2cccnc2)cc(C(=O)OCC)c1`, the activation is -17.2%. With `Cn1c(SCC(=O)c2cccs2)nnc1-c1ccco1` the figure was 20.4%; with `N#Cc1nc(-c2ccc(OCc3ccccc3)cc2)oc1NCCCN1CCOCC1`, 17%; with `CC(=O)Nc1ccc(NC(=O)CN2CCCC(C)C2)c(Cl)c1` (stereo not given), 7.9%. For the compound `Cc1ccc(S(=O)(=O)C2(S(=O)(=O)c3ccc(C)cc3)CCCC2)cc1`, the activation was 36.3%.

`CCOC(=O)c1c(C)c(C(=O)NCCc2ccc(S(N)(=O)=O)cc2)c(C)n1CC`: the activation is 17.3%. The result for `Cc1noc(C)c1C(=O)Nc1ccccn1` reads -8.4%; that for `O=C(CSc1nnc(-c2cccs2)n1-c1ccccc1)NCc1ccco1`, 11.1%. With `CCS(=O)(=O)N1CCC(C(=O)N2CCN(c3ccccc3)CC2)CC1` the figure was -6.6%; with `CCCCOc1ccc(-c2ncc(C(=O)OCC)c(N)n2)cc1`, 59.3% (active); with `CCOC(=O)c1csc(NC(=O)c2ccc(S(=O)(=O)N3CCCC3)cc2)n1`, 8.6%. With `Cc1noc(NS(=O)(=O)c2ccc(NC(=O)C34CCC(CC3)C4)cc2)c1C` the figure was 11.6%; with `COc1ccc(-c2cc3ccc(OCc4nn[nH]n4)cc3oc2=O)cc1`, -23.3%. On to `O=C(c1cc(-c2cccs2)on1)N1CCCCC1`, for which the activation was 63.4% (active). `OCCCN1c2ccccc2Nc2nnc(-c3ccccc3)cc21`: the activation is 56.8% (active). `CC1CCC(NC(=O)c2ccc(N3CCCC3=O)cc2)CC1` (stereo not given): the activation is 61.7% (active). With `Cc1ccsc1C(=O)OCC(=O)c1cc(C)n(CC2CCCO2)c1C` (stereo not given) the figure was -85.1%. The result for `CCNC(=O)CN(c1ccc(C)cc1)S(=O)(=O)c1ccc(SC)cc1` reads -24%; that for `C[N+]1(CCNC(=O)/C=N/O)CCCCC1`, -28.3%. The result for `Cc1ccccc1Nc1nc(N)nc(CN2CCN(c3ccccn3)CC2)n1` reads -2.8%.

Consider `Cc1ccc(C(=O)N2CCN(C3CCCCC3)CC2)s1`, for which the activation was -13.8%. On to `Cc1c(NC(=O)c2coc(=O)c(Br)c2)c(=O)n(-c2ccccc2)n1C`, for which the activation was -0.3%. With `COc1cccc2sc(Nc3nc(C)c(C(C)=O)s3)nc12` the figure was 39.6%; with `O=C(CN1CCOCC1)N1CCCc2c1c(=O)oc1ccc(OCc3ccccc3)cc21`, -15.9%; with `CCS(=O)(=O)n1nc(-c2ccc(OC)cc2)nc1SC`, 52.4% (active).

As for `COc1cc(OC)c(C(=O)NC2CCCCCC2)cc1OC`, the activation was -17%. As for `C#CCN1C(=O)C(O)(CC(=O)c2cc(OC)ccc2OC)c2ccccc21` (stereo not given), the activation was -9.4%.

As to `CCOC(=O)c1nc(-c2ccc3c(c2)OCO3)[nH]c1C`, the activation is 66.7% (active). With `O=C(NCc1cn2ccsc2n1)Nc1ccc(Cl)cc1` the figure was 10.4%; with `CCN1C(=O)/C(=C2/Sc3ccccc3N2CCCS(=O)(=O)O)SC1=S`, -2.8%; with `CC(Cc1cccs1)NC(=O)NC1CCCCC1` (stereo not given), 31.7%.

On to `Cc1cc(C)c2c(c1)cc(C)c1nnc(SCC(=O)Nc3cc(C)on3)n12`, for which the activation is 44.5%. As for `CCN(C(=O)CSc1ncn[nH]1)c1cccc2ccccc12`, the activation was -6.5%. The result for `COCn1c(COc2ccccc2)nc2ccccc21` reads 53.4% (active); that for `O=C(NCc1ccccn1)Nc1ccc(F)cc1`, 28.4%; that for `c1ccc(-n2ncc3c(N4CCCC4)ncnc32)cc1`, -23.2%. With `N#CC(=C1SC=CS1)c1nc(-c2ccccc2)cs1` the figure was 59.7% (active); with `CCCS(=O)(=O)N1CCN(C(=O)c2cccs2)CC1`, -4.5%. With `Cc1ccsc1-c1nc(CSCC(=O)NCCN2CCCC2)c(C)o1` the figure was 4.3%; with `O=C(Nc1ccc(-c2nnc(-c3ccccc3)o2)cc1)C1CCCO1` (stereo not given), 32.9%.
